Several values for one entry are separate records, joined by “and”; a condition that tells them apart may be missing. Identical values can stand only once. The whole screen tested about 190,000 compounds, of which about 810 (0.43%) were called active. No stated cut-off is given here; in the data, active means inhibition above about 50%; inactive means the rest. Only a selection was taken, and actives are over-represented in it overall.

The target of the experiment is Mannose-6-phosphate isomerase (Homo sapiens) (UniProt P34949). The experiment in a line: inhibitors of human PMI, primary screen, biochemical, fluorescence intensity, coupled assay (AID 1209).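 Further: plate controls were DMSO vehicle for no effect and wells lacking substrate for full effect.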 Conditions: purified PMI enzyme, at 20 µM, active compounds read high.
Mannose-6-phosphate isomerase (Homo sapiens), sequence (P34949 whole entry, looked up): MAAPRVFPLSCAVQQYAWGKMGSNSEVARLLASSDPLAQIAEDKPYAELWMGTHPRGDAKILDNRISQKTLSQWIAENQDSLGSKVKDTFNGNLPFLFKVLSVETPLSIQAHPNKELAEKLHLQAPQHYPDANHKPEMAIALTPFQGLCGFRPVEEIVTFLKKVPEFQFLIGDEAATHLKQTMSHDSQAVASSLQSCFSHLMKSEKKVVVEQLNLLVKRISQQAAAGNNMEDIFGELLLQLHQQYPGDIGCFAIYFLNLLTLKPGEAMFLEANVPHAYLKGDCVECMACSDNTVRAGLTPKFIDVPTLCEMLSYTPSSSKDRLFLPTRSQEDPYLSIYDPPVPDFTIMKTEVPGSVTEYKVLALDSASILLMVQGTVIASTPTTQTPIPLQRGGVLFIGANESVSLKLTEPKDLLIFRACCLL
In the case of `CCN1CCN(C(=O)C(C)Nc2cc(Cl)c(OC)cc2OC)CC1` (stereo unspecified), the inhibition (as a rule, the drop in the measured response relative to a control, in per cent) is 26.6% (inactive).

For `CCOc1ccc(CCNC(=O)c2ccc(N3CCCC3=O)cc2)cc1OCC`, the inhibition was 1.3% (inactive).

`CC(C)CN(CC(C)C)S(=O)(=O)N1CCC(C(=O)NCc2ccc(F)cc2)CC1`: the inhibition is 2.6% (inactive).

As to `COc1ccc(-c2nc(SC(CC(=O)NCCN3CCOCC3)c3cccs3)n[nH]2)cc1` (stereo unspecified), the inhibition was 2.7% (inactive).

For `COc1ccc(C(=O)Nc2ccc3c(c2)nc(CN2CCCC2)n3C)cc1`, the inhibition is 9.7% (inactive).

In the case of `Cc1c(Cc2ccc3c(c2)OCO3)sc(NC(=O)c2ccccc2)c1C(N)=O`, the inhibition was -2.5% (inactive).

Consider `O=c1c2ccccc2nc2c3ccccc3c(NCc3cccnc3)nn12`, for which the inhibition is 6.3% (inactive).

For the compound `CN1CCN(C(c2cccnc2)c2ccc3cccnc3c2O)CC1` (stereo unspecified), the inhibition is 39.6% (inactive).

As to `COC(=O)C1CCN(C(=O)c2ccc(SC)cc2OC)CC1`, the inhibition is 6.4% (inactive).

`C=CCc1ccccc1OCCOc1ccc([N+](=O)[O-])cc1/C=N/NC(N)=O`: the inhibition was 3.8% (inactive).

Take `COc1cccc(NC(=O)c2cccnc2)c1`: the inhibition was 8.6% (inactive).

Regarding `COc1cccc(NC(=S)N2CCN(c3ccccn3)CC2)c1`, the inhibition is 12.3% (inactive).

As to `CCC(C)C(=O)N1c2ccccc2C(=C2SC(C(=O)OC)=C(C(=O)OC)S2)C(=S)C1(C)C` (stereo unspecified), the inhibition is 63.8% (active).

`CCCN1C2CCCC1CC(NC(=S)Nc1cc(C)cc(C)c1)C2` (stereo unspecified): the inhibition was 7.1% (inactive).

As to `CCc1c(C)sc(NC(=O)C2CCCCC2C(=O)O)c1C(N)=O` (stereo unspecified), the inhibition was 72.1% (active).

As for `CCC(C)(C)NC(=O)CN(Cc1ccc2c(c1)OCO2)C(=O)CCC(=O)Nc1nccs1`, the inhibition is -5% (inactive).

Take `O=C(Nc1cnn(Cc2ccc(F)cc2)c1)C(c1ccccc1)c1ccccc1`: the inhibition is 16% (inactive).

With `N=C1C=CC=C2C1=NC1(CCCCC1)N2O`, the inhibition was 72.2% (active).

For the compound `COCCCn1c(-c2ccco2)nc2ccccc2c1=O`, the inhibition was -0.1% (inactive).

With `O=C(/C=C/c1ccc(O)c(O)c1)c1ccc(S(=O)(=O)N2CCCCCC2)cc1`, the inhibition is 66% (active).

Regarding `Cc1c(OCC(F)(F)F)ccnc1CS(=O)c1nc2ccccc2[nH]1` (stereo unspecified), the inhibition was 30.6% (inactive) and 46.2% (inactive).

Turning to `Cc1cc(-c2ccco2)n(CC(=O)NCc2ccco2)n1`, the inhibition was -9.3% (inactive).

Turning to `O=C(CSc1ccc2ccccc2c1)NCCc1ccc(O)c(O)c1`, the inhibition was 52.6% (active).

On to `CCN(CC)c1ccc(/C=N/Nc2nc3ccccc3[nH]2)cc1`, for which the inhibition is 53% (active).

As for `COc1ccc(C(=O)Nc2nnc(Cc3cccs3)s2)cc1OC`, the inhibition is 7.8% (inactive).

For `O=C1CCCN2N=C(SCC(=O)N3N=C(c4ccc(Br)cc4)CC3c3ccc(F)cc3)SC2=N1` (stereo unspecified), the inhibition was 22.3% (inactive).

For the compound `CCCCCCCCc1nnc(NC(=O)c2ccco2)s1`, the inhibition is 2.7% (inactive).

On to `COc1ccc2c(c1O)-c1ccccc1CCN(C)C2`, for which the inhibition is -0.5% (inactive).

As to `CC(C(=O)NCCS(=O)(=O)c1ccc(Cl)cc1)S(=O)(=O)c1ccc(Cl)cc1` (stereo unspecified), the inhibition is -15.8% (inactive).

Regarding `N#Cc1cc(-c2ccccc2)c[nH]c1=O`, the inhibition is 6.1% (inactive).

Consider `COc1cc(/C=N/NC(=O)c2ccncc2)ccc1OCCN1CCCCC1`, for which the inhibition is -4.3% (inactive).

Regarding `CCOC(=O)c1ccc(N=C2NC(=O)CS2)cc1`, the inhibition was 10.2% (inactive).

`COc1ccc(NC(=O)C(c2ccccc2)N(C)C(=O)CNC(C)=O)cc1` (stereo unspecified): the inhibition is -1.1% (inactive).

For the compound `O=C(CN1CCN(c2ccccc2)CC1)Nc1ccc(-n2cnnn2)cc1`, the inhibition is 108% (active).

In the case of `Cc1cccc(N=Cc2cc3c(cc2[N+](=O)[O-])OCO3)c1`, the inhibition was 49.7% (inactive).

On to `O=C(NN1CCN(Cc2ccccc2Cl)CC1)c1ccc(Br)cc1`, for which the inhibition was -9.1% (inactive).

In the case of `Oc1ccc(/C=N/Nc2cc(N3CCOCC3)nc(N3CCOCC3)n2)cc1O`, the inhibition is 76.8% (active).

Take `S=C(N/N=C/c1ccccc1Cl)Nc1ccccc1`: the inhibition is 12.3% (inactive).

In the case of `CCOC(=O)CC(=O)Nc1ccc(Br)cc1C(=O)O`, the inhibition is 7.4% (inactive).

As for `CCC(=O)NC(=S)Nc1ccc(NC(=O)COc2ccc(Cl)cc2Cl)cc1`, the inhibition was 5.1% (inactive).

Regarding `CCOC(=O)C(Nc1ccc2ccccc2c1)C(=O)OCC`, the inhibition is 60.3% (active).

For `O=[N+]([O-])c1c(NCCCO)cc(SCc2ccco2)c2nonc12`, the inhibition was 20.8% (inactive).

`COCc1[nH]nc2c1C(c1cc(OC)c(O)c(OC)c1)C(C#N)=C(N)O2` (stereo unspecified): the inhibition was 53.8% (active).

Turning to `COc1ccc2c(c1OC)C(=O)N(c1nccs1)C2`, the inhibition is 6.6% (inactive).

On to `Cc1cccc(S(=O)(=O)Nc2cccc3c2C(=O)c2ccccc2-3)c1`, for which the inhibition was 10.6% (inactive).

With `COc1ccc2c(c1)-c1nc(NC(=O)c3cccs3)sc1CC2`, the inhibition is 26.3% (inactive).

As to `Oc1c(CN2CCOCC2)ccc2ccccc12`, the inhibition is 50.8% (active).

Regarding `COc1ccccc1NS(=O)(=O)c1cc(NC(=O)Nc2ccccc2)ccc1N1CCCCC1`, the inhibition is 14.8% (inactive).

For the compound `CCC1C(=O)N(C)CCc2ccccc21` (stereo unspecified), the inhibition was -5.7% (inactive).

For the compound `Cc1ccc(NC(=O)N(CCCN2CCOCC2)Cc2cccnc2)cc1C`, the inhibition is -1.1% (inactive).

Take `CN1C(=S)SC(N(O)C(=O)Nc2cccc3ccccc23)C1(C)C` (stereo unspecified): the inhibition was 37.9% (inactive).

Consider `CC(=O)Nc1cc2nn(-c3ccccc3)nc2cc1Cl`, for which the inhibition was 0.2% (inactive).

For `Nc1ccc2nc[nH]c2c1`, the inhibition was -17.5% (inactive).

Take `O=C(Nc1ccc(F)cc1)c1ccc(Cn2cnnn2)cc1`: the inhibition was -9.3% (inactive).

`CCC1(c2ccccc2)NC(=O)N(Cc2ccc(C(=O)OC)cc2)C1=O` (stereo unspecified): the inhibition is 4.1% (inactive).

Consider `C(=N\N1CCN(Cc2ccccc2)CC1)/c1cccnc1`, for which the inhibition was 9.3% (inactive).

On to `CCOC(=O)NC(=O)CSc1ccccn1`, for which the inhibition was 2.1% (inactive).

Consider `Fc1ccc(-c2cc(C(F)(F)F)n3ncnc3n2)cc1`, for which the inhibition is -18.4% (inactive).

`COC(=O)[C@@]1(Cc2ccc(F)cc2)[C@H]2c3cc(C(=O)N4CCCC4)n(CCc4ccc(O)c(O)c4)c3C[C@H]2CN1C(=O)c1ccccc1`: the inhibition was 50.8% (active).

Consider `CCN(CC)CCOC(=O)c1c(C)oc2ccc(O)cc12`, for which the inhibition was 81.6% (active).

For the compound `CNS(=O)(=O)c1cnccc1N1CCN(C)CC1`, the inhibition is 9.4% (inactive).

The values above are taken from PubChem BioAssay AID1209 (Sanford-Burnham Center for Chemical Genomics, 2008).
